Test results taken from the supplement of paper PMC7156485.
± gives the standard deviation of the averaged measurements.

Experiments:
Conditions in all cases: concentration: 10 µM; 24 h
HCC1569 [1] = assay: cell number relative to DMSO (% of DMSO); higher = more cells (less growth inhibition / toxicity)
How it was run: (§1)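 Six fields per well were imaged at ×10 after the cells were fixed in 3.7% formaldehyde and stained with a rabbit anti-H1.0 antibody, an AlexaFluor 647 secondary and DAPI. The HCC1569 and TDF cells had been plated at 800 per well in 384-well plates (RPMI, 10% FBS) and treated in triplicate with compounds at 10 µM for 24 h at 37 °C. The values are the median of replicates of H1.0 nuclear intensity or cell number, as percent of the plate control. Smoothing for positional effects was applied to HCC1569 data.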

TDF [2] = assay: as above
How it was run: as §1

TDF [3] = assay: H1.0 immunofluorescence intensity relative to DMSO (% of DMSO); higher = stronger H1.0 induction, active = 120 or more
How it was run: as §1

HCC1569 [4] = assay: H1.0 immunofluorescence intensity relative to DMSO (% of DMSO); higher = stronger H1.0 induction, active = 140 or more
How it was run: as §1
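Wherever H1.0 immunofluorescence intensity relative to DMSO is given: TDF is a line of transformed human dermal fibroblasts of mesenchymal origin.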
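Wherever cell number relative to DMSO is given: TDF denotes transformed human dermal fibroblasts of mesenchymal origin.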

Compound	cell number (HCC1569 [1])	cell number (TDF [2])	H1.0 immunofluorescence intensity (TDF [3])	H1.0 immunofluorescence intensity (HCC1569 [4])
CCCCCC=CCC=CCCCCCCCC(=O)NCCO [Anandamide (18:2,n-6)]	100	108	99.1 (inactive)	94.4 (inactive)
CC(N)Cc1c[nH]c2ccc(O)cc12.O=C(O)C=CC(=O)O (stereo not drawn) [alpha-Methyl-5-hydroxytryptamine maleate]	99.8	104	90.3 (inactive)	87.9 (inactive)
Cc1cc(O)c2c(=O)c3c(O)cc(O)c4c5c(O)cc(O)c6c(=O)c7c(O)cc(C)c8c1c2c(c34)c(c78)c65 [Hypericin]	103 ± 2.1	100 ± 2.6	96.3 (inactive)	94.4 (inactive)
Cl.O=C1CCC2(O)C3Cc4ccc(O)c5c4C2(CCN3CC2CC2)C1O5 (configuration not stated) [Naltrexone.HCl]	101	100	90.5 (inactive)	99.8 (inactive)
Oc1ccc2c3c1OC1C(O)CCC4(O)C(C2)N(CC2CCC2)CCC314 (configuration not stated) [Nalbuphine]	105	105	89.2 (inactive)	104 (inactive)
Cl.OCc1cnc[nH]1 [4-Imidazolemethanol hydrochloride]	99.6	102	93.3 (inactive)	94.1 (inactive)
CCC(C(=O)O)C1CCC(C)C(C(C)C(O)C(C)C(=O)C(CC)C2OC3(C=CC(O)C4(CCC(C)(C5CCC(O)(CC)C(C)O5)O4)O3)C(C)CC2C)O1 (configuration not stated) [Salinomycin]	87.1	87.7	111 (inactive)	110 (inactive)
Cl.NCCc1c[nH]c2ccc(O)cc12 [Serotonin hydrochloride]	102	118	90.1 (inactive)	92.2 (inactive)
CCOP(=O)(OCC)C(C)NC(=O)N(CCCl)N=O (configuration not stated)	100	80.1	102 (inactive)	90.6 (inactive)
Br.CN1C2CC(OC(=O)C(CO)c3ccccc3)CC1C1OC12 (single isomer, unassigned; (-)) [(-)-Scopolamine hydrobromide]	100	104	97.6 (inactive)	103 (inactive)
NCCCNCCSP(=O)(O)O [Amifostine]	102.2 ± 1	104 ± 2.8	91.8 (inactive)	98.1 (inactive)
CN1C2CCC1CC(O)C2 (configuration not stated) [Tropine]	102	104	96.1 (inactive)	90 (inactive)
CC(=O)OC1C(=O)C2(C)C(O)CC3OCC3(OC(C)=O)C2C(OC(=O)c2ccccc2)C2(O)CC(O)C(C)=C1C2(C)C (configuration not stated) [Baccatin III]	105	112	111 (inactive)	105 (inactive)
